Data: PubChem BioAssay (NCI)
Where “and” joins values, the source holds several entries; their conditions need not be identical. Identical values can stand only once. This is part of a sample that, as a whole, favours compounds with a hit. Of some 83,000 tested, about 20% had one in any assay.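 Compound tested at a single concentration for 48 hours in 96-well plates; a percent growth value below 10 was scored as active.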 Unmarked numbers belong to inactive results. Calls of active or inactive are those of the source.

system: MDA-MB-468 breast; assay: NCI-60 one-dose screen, 48 h (100 = growth as untreated, 0 = no growth, -100 = all killed); conditions: 10 µM unless noted

Row | SMILES | growth
1 | Oc1c(I)cc(I)cc1CNCCN(Cc1ccccn1)Cc1ccccn1 | -61.2% (active)
2 | Oc1ccccc1-c1nc2c3ccccc3c3ccccc3c2o1 | 83%
3 | C=CCNC(=O)Cc1c(-c2ccc(OC)cc2)oc2c(OC)c3c(c(OC)c12)OCO3 | 94.9%
4 | Cc1oc2ncnc(Nc3ccccc3)c2c1C(=O)NCCO | 109%
5 | O=C1Nc2cc(Cl)ccc2/C1=C\c1ccc(OCc2ccc(Br)cc2F)cc1 | -37.8% (active)
6 | CN(C)CCNc1ccc2ncc(C#Cc3cncc(C(=O)Nc4ccc(CN5CCN(C)CC5)c(C(F)(F)F)c4)c3)n2n1 | -67.9% (active)
7 | NS(=O)(=O)c1ccc(-c2cc(-c3nnc(SCC(=O)Nc4ccc(C(=O)/C=C/c5ccc(Cl)cc5)cc4)n3-c3ccccc3)c3ccccc3n2)cc1 | 84.5%
8 | NC(=NCCCOc1ccc(F)cc1)Nc1ccc(Cl)c(Cl)c1 | 41%
9 | C1CCN(c2nc(N3CCCCC3)nc(N3CCOCC3)n2)CC1 | 107%
10 | c1ccc2cc(Cn3c(-c4cccc5ccccc45)[n+](Cc4ccc5ccccc5c4)c4c5ccccc5c5ccccc5c43)ccc2c1 | -71.4% (active)
11 | N#CC(C#N)=Cc1cc2ccccc2nc1Oc1ccc(C(F)(F)F)cc1 | 86.1%
12 | CC(=O)Nc1nc(C(=O)N2N=C(C)/C(=C/c3cccs3)C2=O)cs1 | 103%
13 | CCN(CC)c1ccc2c(c1)Oc1nc(N)c(C#N)c(N)c1C2Sc1ccc(OC)cc1 (stereo not given) | -35.3% (active)
14 | CCOC(=O)C/C(=N\Nc1cc(=O)[nH]c2ccc(Cl)cc12)C(=O)OCC | 98.6%
15 | C[C@H]1[C@H](C)CC[C@]2(C(=O)O)CC[C@]3(C)C(=CC[C@@H]4[C@@]5(C)C/C(=C/c6cccnc6)[C@H](O)C(C)(C)[C@@H]5CC[C@]43C)[C@H]12 | 5.39% [100 µM] (active)
16 | COC(=O)c1c2c(c(C)[n+]([O-])c1C)C(=O)C=C(NCc1ccc(OC)cc1)C2=O | -61% (active)
17 | COc1cc(C(=O)c2cc(C(C)=O)c3ccc(C)cn23)cc(OC)c1OC | -2.89% (active)
18 | Nc1ccc2c(c1)Cc1cc(N)c(N)cc1-2 | 76.6%
19 | COc1ccc(/C=C2/SC(=O)N(CC(=O)N3CCN(c4cc5c(cc4F)c(=O)c(C(=O)O)cn5C4CC4)CC3)C2=O)cc1 | 108%
20 | COc1ccc(-c2cc(-c3ccc(Nc4ccnc5cc(Cl)ccc45)cc3)nc(N3CCOCC3)n2)cc1 | 42.1%

Row | SMILES | growth
21 | CCN1C(=S)N(c2ccccc2)C2NC(=S)N(/N=C/C=C/c3ccccc3OC)C21 (stereo not given) | 6.55% (active)
22 | COc1cc(NC2CCCCC2O)c2nc(-c3ccc(Cl)cc3)ccc2c1 (stereo not given) | 98.6% and 62.5%
23 | Cc1nc2sc(C(=O)Nc3cccc4ccccc34)c(N)c2cc1C(=O)c1ccccc1 | 5.45% (active)
24 | S=C1CCCC(=S)N1 | 100%
25 | C=CCCCOC1[C@H](OCc2ccccc2)C(OCc2ccccc2)C(OC)O[C@@H]1CNC(=O)c1cccc(I)c1 (stereo not given in full) | 24.8%
26 | FC(F)(F)C1=NNC(c2ccc3ccccc3c2)=NN1 | 108%
27 | COc1cc(C(=O)O)c(O)c(C(C)(C)C)c1 | 100%
28 | CCSC1=CC(=O)c2ccccc2C1=O | -88.1% (active)
29 | COc1nc(N)nc2c1ncn2C1OC(CO)CC1O (stereo not given) | 98.5%
30 | CC1=CC(=C(c2ccc(N)cc2)c2ccc(N)cc2)C=CC1=N | -13.6% (active) and -1.34% (active)
31 | O=S(=O)(NC1CC2CCC1C2)c1ccc2c(c1)C(=NO)c1cc(S(=O)(=O)NC3CC4CCC3C4)ccc1-2 (stereo not given) | -61.9% (active)
32 | COC(=O)c1nc(-c2ccccc2)oc1S(=O)(=O)n1nc(-c2ccccc2)cc1N | 74.6%
33 | CCNC(=O)N1CCc2cc(OC)c(OCCc3ccc(OC)cc3)cc2C1c1ccc([N+](=O)[O-])cc1C (stereo not given) | -5.05% (active)
34 | Cn1cc(-c2nn3cc(-c4cccnc4)nc3s2)c2cc(F)ccc21 | 66.3%
35 | Cc1ncc(C(=O)Nc2ccc(CN3CCN(C)CC3)c(C(F)(F)F)c2)cc1C#Cc1cnc(N)c2ncccc12 | 63.1%
36 | O=C(Nc1cccc(-c2cccc(F)c2)c1)C1CCN(Cc2cccc3cccnc23)CC1 | 22.6%
37 | Cc1ccccc1NC(=O)N/C(N)=N/c1nc(C)c(C)s1 | -7.08% (active)
38 | O=C(Nc1cccc(Cl)c1)c1ccc(Cl)cc1Cl | 96.9%
39 | N#Cc1c(N2CCNCC2)nc2sc3cc(Cl)c(Cl)cc3n2c1=N | 90.2%
40 | C#CCOc1ccc(C(Nc2ccc(Cl)cc2)c2nnnn2C2CCCCC2)cc1 (stereo not given) | 87.1%
